Measured values from ChEMBL document CHEMBL1961873, “Compounds: GSK PKIS; Assays: Nanosyn kinase panel” (2012).

Key:
[1] = biological target: Glycogen synthase kinase-3 beta (Homo sapiens) (UniProt P49841); details: at 1 µM;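 note: reported values are mean percent inhibition of GSK3B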
[2] = biological target: Homeodomain-interacting protein kinase 1 (Homo sapiens) (UniProt Q86Z02); details: at 0.1 µM
[3] = biological target: Homeodomain-interacting protein kinase 1 (Homo sapiens) (UniProt Q86Z02); details: at 1 µM
[4] = biological target: T1, Homeodomain-interacting protein kinase 4 (Homo sapiens) (UniProt Q8NE63); details: at 0.1 µM
T1 sequence (whole entry): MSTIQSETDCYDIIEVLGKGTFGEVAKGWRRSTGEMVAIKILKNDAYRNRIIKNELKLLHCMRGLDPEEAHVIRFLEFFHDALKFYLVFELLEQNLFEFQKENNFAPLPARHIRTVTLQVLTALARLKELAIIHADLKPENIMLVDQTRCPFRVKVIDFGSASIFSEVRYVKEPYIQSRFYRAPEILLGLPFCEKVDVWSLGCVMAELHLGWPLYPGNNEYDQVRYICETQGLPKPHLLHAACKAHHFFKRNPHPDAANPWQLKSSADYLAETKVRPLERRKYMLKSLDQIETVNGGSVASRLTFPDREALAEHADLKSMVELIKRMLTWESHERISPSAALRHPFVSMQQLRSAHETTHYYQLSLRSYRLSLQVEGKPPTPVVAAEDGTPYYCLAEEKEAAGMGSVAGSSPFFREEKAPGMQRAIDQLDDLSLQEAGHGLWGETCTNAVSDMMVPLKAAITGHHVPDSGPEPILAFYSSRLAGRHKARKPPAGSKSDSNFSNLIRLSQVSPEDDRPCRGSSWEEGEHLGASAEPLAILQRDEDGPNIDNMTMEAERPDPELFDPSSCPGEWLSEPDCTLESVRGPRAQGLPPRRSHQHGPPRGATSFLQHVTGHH

[5] = biological target: T1, Homeodomain-interacting protein kinase 4 (Homo sapiens); details: at 1 µM
[6] = biological target: Mitogen-activated protein kinase 9 (Homo sapiens) (UniProt P45984); details: at 0.1 µM
Mitogen-activated protein kinase 9 (Homo sapiens), sequence (P45984 whole entry, looked up): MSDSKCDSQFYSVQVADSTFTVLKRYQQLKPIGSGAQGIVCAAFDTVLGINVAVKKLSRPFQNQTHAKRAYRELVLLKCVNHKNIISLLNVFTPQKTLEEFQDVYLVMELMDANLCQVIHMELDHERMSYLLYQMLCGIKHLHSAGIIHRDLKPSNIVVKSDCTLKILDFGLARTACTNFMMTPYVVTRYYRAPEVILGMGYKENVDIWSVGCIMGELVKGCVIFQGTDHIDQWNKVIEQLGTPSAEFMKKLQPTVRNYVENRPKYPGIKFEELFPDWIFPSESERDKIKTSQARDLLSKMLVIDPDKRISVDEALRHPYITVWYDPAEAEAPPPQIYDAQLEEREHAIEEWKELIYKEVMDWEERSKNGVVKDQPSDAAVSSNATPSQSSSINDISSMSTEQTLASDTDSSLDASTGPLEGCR

[7] = biological target: Mitogen-activated protein kinase 9 (Homo sapiens) (UniProt P45984); details: at 1 µM
[8] = biological target: Mitogen-activated protein kinase 1 (Homo sapiens) (UniProt P28482); details: at 0.1 µM
Mitogen-activated protein kinase 1 (Homo sapiens), sequence (P28482 whole entry): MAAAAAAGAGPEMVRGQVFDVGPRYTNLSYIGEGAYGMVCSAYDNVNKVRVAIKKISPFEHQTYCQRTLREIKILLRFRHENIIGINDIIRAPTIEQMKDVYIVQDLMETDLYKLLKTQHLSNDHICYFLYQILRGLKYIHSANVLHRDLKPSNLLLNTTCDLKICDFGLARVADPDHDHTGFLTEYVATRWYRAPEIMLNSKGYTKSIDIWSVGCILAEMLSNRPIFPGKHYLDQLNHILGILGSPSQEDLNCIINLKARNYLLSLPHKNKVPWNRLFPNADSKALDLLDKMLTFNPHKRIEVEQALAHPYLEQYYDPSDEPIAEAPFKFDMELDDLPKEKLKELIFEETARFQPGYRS

[9] = biological target: Mitogen-activated protein kinase 1 (Homo sapiens) (UniProt P28482); details: at 1 µM
[10] = biological target: Mitogen-activated protein kinase 3 (Homo sapiens) (UniProt P27361); details: at 0.1 µM;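 note: each value is a mean inhibition figure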
Mitogen-activated protein kinase 3 (Homo sapiens), sequence (P27361 whole entry): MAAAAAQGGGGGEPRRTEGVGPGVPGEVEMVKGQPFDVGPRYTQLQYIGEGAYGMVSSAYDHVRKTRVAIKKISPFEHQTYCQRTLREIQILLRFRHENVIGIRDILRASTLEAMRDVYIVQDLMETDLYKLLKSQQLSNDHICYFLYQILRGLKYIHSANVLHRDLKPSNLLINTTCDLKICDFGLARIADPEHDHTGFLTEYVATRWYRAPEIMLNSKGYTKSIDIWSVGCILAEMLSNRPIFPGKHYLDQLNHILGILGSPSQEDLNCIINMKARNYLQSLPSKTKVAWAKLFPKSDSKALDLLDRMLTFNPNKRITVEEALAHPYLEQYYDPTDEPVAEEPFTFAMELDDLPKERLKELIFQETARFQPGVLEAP

Glycogen synthase kinase-3 beta (Homo sapiens), sequence (P49841 whole entry, looked up): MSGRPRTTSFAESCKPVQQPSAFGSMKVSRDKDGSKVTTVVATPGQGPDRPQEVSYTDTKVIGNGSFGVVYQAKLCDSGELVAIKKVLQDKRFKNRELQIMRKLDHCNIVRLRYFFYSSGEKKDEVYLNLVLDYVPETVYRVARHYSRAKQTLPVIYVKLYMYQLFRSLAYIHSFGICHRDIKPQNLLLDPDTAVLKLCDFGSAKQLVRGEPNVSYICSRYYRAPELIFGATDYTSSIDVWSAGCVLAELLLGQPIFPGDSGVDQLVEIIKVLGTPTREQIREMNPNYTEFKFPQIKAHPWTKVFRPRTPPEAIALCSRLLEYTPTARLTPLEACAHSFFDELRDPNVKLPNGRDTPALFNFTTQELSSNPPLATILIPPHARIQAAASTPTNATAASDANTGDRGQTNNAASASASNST
Homeodomain-interacting protein kinase 1 (Homo sapiens), sequence (Q86Z02 whole entry, looked up): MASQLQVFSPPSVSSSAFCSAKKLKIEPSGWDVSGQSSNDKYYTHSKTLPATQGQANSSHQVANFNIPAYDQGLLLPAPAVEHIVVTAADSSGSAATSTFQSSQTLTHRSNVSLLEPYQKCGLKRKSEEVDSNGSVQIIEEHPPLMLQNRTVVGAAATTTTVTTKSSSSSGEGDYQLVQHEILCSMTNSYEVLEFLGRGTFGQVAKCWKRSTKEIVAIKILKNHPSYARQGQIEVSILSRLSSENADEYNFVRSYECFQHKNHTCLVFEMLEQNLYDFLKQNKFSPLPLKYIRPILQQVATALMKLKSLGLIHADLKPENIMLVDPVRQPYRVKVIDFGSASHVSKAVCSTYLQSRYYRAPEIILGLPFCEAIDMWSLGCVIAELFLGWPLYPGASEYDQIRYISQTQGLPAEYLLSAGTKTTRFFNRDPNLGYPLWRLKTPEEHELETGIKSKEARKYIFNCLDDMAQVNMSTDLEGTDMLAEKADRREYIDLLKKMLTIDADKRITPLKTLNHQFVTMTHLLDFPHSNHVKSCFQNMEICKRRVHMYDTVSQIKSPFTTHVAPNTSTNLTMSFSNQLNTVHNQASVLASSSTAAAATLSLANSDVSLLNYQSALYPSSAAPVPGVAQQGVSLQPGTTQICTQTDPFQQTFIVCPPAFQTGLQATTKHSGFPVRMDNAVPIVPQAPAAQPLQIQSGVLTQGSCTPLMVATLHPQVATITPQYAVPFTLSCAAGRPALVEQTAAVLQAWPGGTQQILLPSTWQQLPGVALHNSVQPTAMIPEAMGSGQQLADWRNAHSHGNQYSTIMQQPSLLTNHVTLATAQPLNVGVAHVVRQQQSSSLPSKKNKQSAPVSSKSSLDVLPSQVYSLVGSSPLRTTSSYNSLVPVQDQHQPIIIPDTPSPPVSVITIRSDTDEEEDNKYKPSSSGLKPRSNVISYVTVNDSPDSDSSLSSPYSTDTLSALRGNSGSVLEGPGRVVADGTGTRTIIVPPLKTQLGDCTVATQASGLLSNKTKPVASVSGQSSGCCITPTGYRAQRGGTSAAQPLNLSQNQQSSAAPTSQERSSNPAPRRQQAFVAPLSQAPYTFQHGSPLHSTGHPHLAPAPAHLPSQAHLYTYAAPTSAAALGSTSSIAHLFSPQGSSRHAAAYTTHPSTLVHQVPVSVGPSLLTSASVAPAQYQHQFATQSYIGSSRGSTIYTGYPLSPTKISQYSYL

| Structure (SMILES) | inhibition [1] | inhibition [2] | inhibition [3] | inhibition [4] | inhibition [5] | inhibition [6] | inhibition [7] | inhibition [8] | inhibition [9] | inhibition [10] |
| --- | --- | --- | --- | --- | --- | --- | --- | --- | --- | --- |
| NC(=O)c1cc(-c2ccc(F)cc2)cc(-c2ccncc2)c1N | 1.12% | 1.44% | 0.21% | -0.23% | 2.98% | 3.69% | 2.06% | 4.92% | 5.18% | 3.25% |
| Fc1ccc(-c2nc3n(c2-c2ccncc2)CCS3)cc1 | 7.8% | -4.87% | -3.92% | 0.39% | 1.1% | 7.66% | 25.9% | 3.06% | 5.59% | 2.96% |
| COc1cc(C)c(N(C)C(=O)CN(C)C)cc1Nc1nc(Nc2cccc(F)c2C(N)=O)c2cc[nH]c2n1 | -3.33% | -4.07% | 2.02% | 0.06% | 4.88% | 1.42% | 2.97% | 0.6% | 3.4% | 2.26% |
| CCc1cccc(CC)c1/C=C/c1cncc(C(=O)NC)c1 | 7.96% | 1.64% | 7.03% | 1.04% | 4.82% | 4.45% | 7.37% | 1.29% | 1% | 2.05% |
| Cc1nnc(-c2ccc(C)c(-c3ccc(C(=O)NCc4ccc(Cl)cc4)cc3)c2)o1 | 4.25% | -2.88% | -3.98% | -0.69% | 0.29% | 4.09% | 4.44% | 8.3% | 4.45% | 2.96% |
| COc1ccc2cc(-c3c(-c4ccncc4)nc(-c4ccc(S(C)(=O)=O)cc4C)n3C)ccc2c1 | 6.76% | 0.5% | -0.46% | -0.03% | 1.88% | 4.44% | 10.1% | 5.2% | 5.44% | 3.83% |
| CS(=O)(=O)CCNCc1cc(-c2cc3c(Nc4ccc(OCc5cccc(F)c5)c(Cl)c4)ncnc3s2)cs1 | 1.78% | -2.22% | -1.08% | -0.67% | 1.29% | 3.11% | 7.13% | 5.61% | 7.79% | 4.58% |
| CN(C)c1ccc2c(c1)/C(=C/Nc1ccc(S(N)(=O)=O)cc1)C(=O)N2 | 24.2% | 0.15% | 12% | -0.09% | 6.94% | 3.27% | 2.71% | 1.12% | 2.53% | 0.06% |
| COc1cc(Nc2ncc3c(C)nc(-c4cccc(Oc5ccccc5)c4)n3n2)cc(OC)c1OC | 0.75% | 0.25% | 10.8% | 2.78% | 7.44% | 2.43% | 4.03% | 2.11% | 8.58% | 4.14% |
| O=C1Nc2ccccc2/C1=C/Nc1ccc(-n2cncn2)cc1 | 25.4% | 2.9% | 5.5% | 0.86% | 3.17% | 5.47% | 12.1% | 6.04% | 6.4% | 93.3% |
| COc1cc(N2CCN(C(C)C)CC2)ccc1Nc1nc(Nc2ccc(F)cc2C(=O)NC[C@@H](O)CO)c2cc[nH]c2n1 | -0.58% | 9.42% | 46.1% | 32.3% | 69.8% | 14.9% | 57.4% | 0.55% | 7.31% | 6.47% |
| COc1cc2ncn(-c3cc(OCc4cccs4)c(C(N)=O)s3)c2cc1OC | 7.28% | 1.93% | 18.1% | 20.2% | 63.3% | 0.6% | 4.51% | 5.16% | 2.33% | 3.68% |
| C/C(Nc1ccc(S(N)(=O)=O)cc1)=C1/C(=O)Nc2ccccc21 | 9.04% | -1.51% | -1.35% | 0.16% | 2.56% | -3.47% | 3.67% | 3.1% | -2.06% | 2.55% |
| Cc1ccc(C(=O)NC(C)C)cc1-c1ccc(C(=O)NCC2CC2)cc1 | 3.01% | -2.55% | 1.88% | 0.31% | 3.79% | -1.51% | -0.22% | -3.93% | -4.45% | -2.87% |
| CN(c1ccc(NC(=O)Nc2c(Cl)cccc2Cl)cc1)c1ccnc(Nc2cccc(CS(C)(=O)=O)c2)n1 | 9.63% | 2.01% | 5.39% | 7.1% | 18.4% | 5.56% | 8.85% | 3.03% | 2.83% | 2.56% |
| COc1cccc(-n2cnc3c(N/N=C/c4ccncc4)ncnc32)c1 | 32.4% | -2.33% | -0.32% | -0.66% | 3.74% | -1.67% | -0.57% | -1.43% | -0.07% | 0.83% |
| CCC(=O)Nc1ccc(C)c(-c2ccc(C(=O)NCC3CC3)cc2)c1 | 2.31% | -3.16% | -2.43% | 0.11% | 0.55% | 2.92% | 4.2% | 4.32% | 4.25% | 2.94% |

| Structure (SMILES) | inhibition [1] | inhibition [2] | inhibition [3] | inhibition [4] | inhibition [5] | inhibition [6] | inhibition [7] | inhibition [8] | inhibition [9] | inhibition [10] |
| --- | --- | --- | --- | --- | --- | --- | --- | --- | --- | --- |
| O=C(NCC1CC1)c1ccc(-c2cccc(C(=O)NC3CC3)c2)cc1 | 0.48% | -0.22% | 5.27% | 2.02% | 5.47% | 3.38% | 2.6% | 1.42% | 1.43% | 1.22% |
| NS(=O)(=O)c1ccc(N/N=C2\C(=O)Nc3ccc(C(=O)NCCCn4ccnc4)cc32)cc1 | 77.7% | 4.8% | 34.3% | 3.92% | 17.6% | 6.1% | 10.9% | 9.89% | 38.5% | 5.16% |
| Fc1ccc(-c2ncn(CCCN3CCOCC3)c2-c2ccncc2)cc1 | 1.01% | -3.44% | -1.47% | -2.02% | -2.54% | 2.43% | 6.68% | 0.12% | 1.09% | 4.06% |
| CCN(CC)Cc1ccc(Nc2nccc(-c3cnn4ncccc34)n2)cc1 | 62.3% | 50.6% | 71.9% | 18.1% | 59% | 6.18% | 30.9% | 6.89% | 15.8% | – |
| Clc1ccc(CNc2nccc(-c3cnn4ncccc34)n2)cc1 | 11.6% | 14.8% | 57.9% | 11.9% | 49% | 3.52% | 5.1% | 4.19% | 3.23% | 3.04% |
| O=C1Nc2ccc(I)cc2C1=Cc1cc(Br)c(O)c(Br)c1 | 5.98% | -1.21% | 6.66% | -0.29% | 6.76% | 5.13% | 7.68% | 2.02% | 4.96% | 3.73% |
| CNC(=O)c1cncc(/C=C/c2c(C)cccc2C)c1 | -0.33% | -0.47% | 2.67% | 1.19% | 6.66% | 2.54% | 1.94% | -3.06% | 0.43% | 0.86% |
| COc1ccc2cc(-c3c(-c4ccncc4)nc(-c4ccc([S+](C)[O-])cc4C)n3C)ccc2c1 (centres undefined) | 14.7% | 3.05% | 6.01% | 2.25% | 5.99% | 0.79% | 8.03% | -0.46% | -2.44% | 0.3% |
| CN(C)CCCNc1nccc(-c2c(-c3ccc(F)cc3)nn3cc(C(F)(F)F)ccc23)n1 | 7.7% | -4.22% | 1.54% | 4.04% | 8.4% | 2.73% | 11% | 1.62% | 2.71% | 2.96% |
| COc1ccc2ncn(-c3cc(O[C@H](C)c4ccccc4Cl)c(C(N)=O)s3)c2c1 | -0.28% | -4.71% | -1.67% | 0.62% | 5.59% | 2.17% | -0.22% | 5.14% | 4.54% | 4.56% |
| CCc1nccc2c1nc(-c1nonc1N)n2CC | 8.38% | -0.74% | 6.91% | 0.62% | 9.48% | 3.7% | 3.34% | -1.66% | 0.54% | 1.33% |
| c1ccc(-c2n[nH]cc2-c2ccnc(-c3ccc(OCCN4CCOCC4)cc3)c2)nc1 | 5.85% | 0.91% | 2.07% | 3.43% | 5.51% | 0.62% | 5.45% | -2.8% | -3.16% | -0.63% |
| C[C@@H](Oc1cc(-n2cnc3ccc(OCC4CCN(C)CC4)cc32)sc1C(N)=O)c1ccccc1Cl | 8.9% | -1.26% | 8.77% | 3.09% | 21.8% | 7.22% | 10.9% | 7.6% | 8.78% | 4.68% |
| Fc1ccc(-c2c(-c3ccncc3)nc3n2CCS3)cc1 | 3.12% | -3.99% | 4.73% | -1.11% | 5.51% | 2.29% | 4.26% | 2.87% | 3.3% | 2.96% |
| CN(C)CCOc1ccc(-c2cc(-c3ccc4c(c3)CCC4=NO)c(-c3ccncc3)o2)cc1 | 0.28% | -5.92% | 2.06% | 0.15% | 2.98% | -1.3% | 3.02% | -0.58% | 0.91% | -1.4% |
| CCS(=O)(=O)c1ccc(OC)c(Nc2ncc(-c3cccc(-c4ccccc4F)c3)o2)c1 | 7.6% | 1.49% | 6.56% | 3.89% | 17.3% | 0.09% | 6.86% | -1.77% | -3.35% | -2.17% |
